# Test results reported in the supplement of paper PMC10037445.
# Whole data set: some 2,900 compounds, median “IRF Lucia reporter activity, fold change vs agonist alone” near 0.9, cut for the highest 2% near 2.8. The entries come from a sample that favours the highest values as a whole.
# Legend:
# RAW-Dual [1] = assay: IRF Lucia reporter activity, fold change vs agonist alone; higher = enhanced IRF activity; conditions: library stock concentration (final ~1000-fold dilution): 10 mM, agonist: MPLA (TLR4) […]
# Summary of the method: (§1)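 Reporter activity is given as fold change relative to agonist-alone wells. To measure it, 50 nL of library stock was pin-tooled onto RAW-Dual macrophages (50,000 cells/well, DMEM, 384-well plates), a PRR agonist followed 1 h later, and cells stayed at 37 °C, 5% CO2. Twenty hours on, supernatant was assayed for IRF (QuantiLuc luminescence) and NF-κB (QuantiBlue, 620 nm absorbance), and wells under 70% of agonist-control IncuCyte confluency in both mask sets were marked cytotoxic.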
# RAW-Dual [2] = assay: IRF Lucia reporter activity, fold change vs agonist alone; cytotoxicity flag (confluency mask): not cytotoxic; higher = enhanced IRF activity
# Summary of the method: as §1
# RAW-Dual [3] = assay: IRF Lucia reporter activity, fold change vs agonist alone; cytotoxicity flag (confluency mask): cytotoxic (confluency <70% of control); higher = enhanced IRF activity
# Summary of the method: as §1
# [4] = cytotoxicity flag (confluency mask): not cytotoxic
# [5] = agonist: 3'3'-cGAMP (STING) 10 ug/mL
# [6] = cytotoxicity flag (confluency mask): cytotoxic (confluency <70% of control)
smiles,measurement,setting,value
Cc1cc(C(C)Nc2ccccc2C(=O)O)c2nc(N3CCOCC3)cc(=O)n2c1 (stereo not drawn),IRF Lucia reporter activity,RAW-Dual [1]; [4],0.843
CC(O)CO.CCOc1ccc(Cc2cc(C3OC(CO)C(O)C(O)C3O)ccc2Cl)cc1.O (stereo not drawn) (library stock concentration (final ~1000-fold dilution): 10 mM),IRF Lucia reporter activity,RAW-Dual [2]; [5],1.07
same,IRF Lucia reporter activity,RAW-Dual [2]; agonist: LPS (TLR4) 0.1 ug/mL,1.03
CC(O)CO.CCOc1ccc(Cc2cc(C3OC(CO)C(O)C(O)C3O)ccc2Cl)cc1.O (stereo not drawn),IRF Lucia reporter activity,RAW-Dual [1]; [4],1.05
CC(C)(C)C(=O)OCOP(=O)(COCCn1cnc2c(N)ncnc21)OCOC(=O)C(C)(C)C (library stock concentration (final ~1000-fold dilution): 10 mM),IRF Lucia reporter activity,RAW-Dual [2]; [5],2.04
same,IRF Lucia reporter activity,RAW-Dual [2]; agonist: LPS (TLR4) 0.1 ug/mL,2.36
CC(Cn1cnc2c(N)ncnc21)OCP(=O)(O)O (stereo not drawn) (library stock concentration (final ~1000-fold dilution): 10 mM),IRF Lucia reporter activity,RAW-Dual [2]; [5],1
same,IRF Lucia reporter activity,RAW-Dual [2]; agonist: LPS (TLR4) 0.1 ug/mL,1
Nc1ncnc2c1ncn2C(C=O)OC(C=O)CO (stereo not drawn) (library stock concentration (final ~1000-fold dilution): 10 mM),IRF Lucia reporter activity,RAW-Dual [2]; [5],0.427
same,IRF Lucia reporter activity,RAW-Dual [2]; agonist: LPS (TLR4) 0.1 ug/mL,0.724
CC(C)(C)C(=O)OCOP(=O)(COCCn1cnc2c(N)ncnc21)OCOC(=O)C(C)(C)C,IRF Lucia reporter activity,RAW-Dual [1]; [4],2.95
CC(Cn1cnc2c(N)ncnc21)OCP(=O)(O)O (stereo not drawn),IRF Lucia reporter activity,RAW-Dual [1]; [4],1.05
Cc1ccc(C2OC(CO)C(O)C(O)C2O)cc1Cc1ccc(-c2ccc(F)cc2)s1.Cc1ccc(C2OC(CO)C(O)C(O)C2O)cc1Cc1ccc(-c2ccc(F)cc2)s1.O (stereo not drawn) (library stock concentration (final ~1000-fold dilution): 10 mM),IRF Lucia reporter activity,RAW-Dual [3]; [5],0.0212
same,IRF Lucia reporter activity,RAW-Dual [3]; agonist: LPS (TLR4) 0.1 ug/mL,0.026
Cc1ccc(C2OC(CO)C(O)C(O)C2O)cc1Cc1ccc(-c2ccc(F)cc2)s1.Cc1ccc(C2OC(CO)C(O)C(O)C2O)cc1Cc1ccc(-c2ccc(F)cc2)s1.O (stereo not drawn),IRF Lucia reporter activity,RAW-Dual [1]; [6],0.0328
COc1cc2c(Oc3ccc4[nH]c(C)cc4c3F)ncnc2cc1OCCCN1CCCC1.O=C(O)/C=C\C(=O)O (library stock concentration (final ~1000-fold dilution): 10 mM),IRF Lucia reporter activity,RAW-Dual [3]; [5],0.783
same,IRF Lucia reporter activity,RAW-Dual [3]; agonist: LPS (TLR4) 0.1 ug/mL,1.92
Cc1cc2c(F)c(Oc3ncnn4cc(OCC(C)OC(=O)C(C)N)c(C)c34)ccc2[nH]1 (stereo not drawn) (library stock concentration (final ~1000-fold dilution): 10 mM),IRF Lucia reporter activity,RAW-Dual [3]; [5],0.967
same,IRF Lucia reporter activity,RAW-Dual [3]; agonist: LPS (TLR4) 0.1 ug/mL,2.13
Cc1cc2c(F)c(Oc3ncnn4cc(OCC(C)O)c(C)c34)ccc2[nH]1 (stereo not drawn),IRF Lucia reporter activity,RAW-Dual [1]; [4],1.93
COc1cc2c(Oc3ccc4[nH]c(C)cc4c3F)ncnc2cc1OCCCN1CCCC1.O=C(O)/C=C\C(=O)O,IRF Lucia reporter activity,RAW-Dual [1]; [6],2.35
Cc1cc2c(F)c(Oc3ncnn4cc(OCC(C)O)c(C)c34)ccc2[nH]1 (stereo not drawn) (library stock concentration (final ~1000-fold dilution): 10 mM),IRF Lucia reporter activity,RAW-Dual [2]; [5],1.01
same,IRF Lucia reporter activity,RAW-Dual [2]; agonist: LPS (TLR4) 0.1 ug/mL,1.75
Cc1cc2c(F)c(Oc3ncnn4cc(OCC(C)OC(=O)C(C)N)c(C)c34)ccc2[nH]1 (stereo not drawn),IRF Lucia reporter activity,RAW-Dual [1]; [6],2.88
COS(=O)(=O)[O-].Cc1cc2c3c([n+](C)c4ccc(F)cc4c3c1)-c1cc(F)ccc1N2C (library stock concentration (final ~1000-fold dilution): 10 mM),IRF Lucia reporter activity,RAW-Dual [2]; [5],1.39
same,IRF Lucia reporter activity,RAW-Dual [2]; agonist: LPS (TLR4) 0.1 ug/mL,1.53
CN1CCN(CCCN2c3ccccc3Sc3ccc(Cl)cc32)CC1.O=C(O)/C=C\C(=O)O.O=C(O)/C=C\C(=O)O,IRF Lucia reporter activity,RAW-Dual [1]; [6],0.883
CN1CCN(CCCN2c3ccccc3Sc3ccc(Cl)cc32)CC1.O=C(O)/C=C\C(=O)O.O=C(O)/C=C\C(=O)O (library stock concentration (final ~1000-fold dilution): 10 mM),IRF Lucia reporter activity,RAW-Dual [3]; [5],0.64
same,IRF Lucia reporter activity,RAW-Dual [3]; agonist: LPS (TLR4) 0.1 ug/mL,0.589
O=C(O)C1OC(Oc2cc3oc(-c4ccccc4)cc(=O)c3c(O)c2O)C(O)C(O)C1O (stereo not drawn),IRF Lucia reporter activity,RAW-Dual [1]; [4],1.03
O=C(O)C1OC(Oc2cc3oc(-c4ccccc4)cc(=O)c3c(O)c2O)C(O)C(O)C1O (stereo not drawn) (library stock concentration (final ~1000-fold dilution): 10 mM),IRF Lucia reporter activity,RAW-Dual [2]; [5],0.96
same,IRF Lucia reporter activity,RAW-Dual [2]; agonist: LPS (TLR4) 0.1 ug/mL,0.958
CC(C)OC(=O)C(C)NP(=O)(OCC1OC(n2ccc(=O)[nH]c2=O)C(C)(F)C1O)Oc1ccccc1 (stereo not drawn),IRF Lucia reporter activity,RAW-Dual [1]; [4],1.04
CC(C)OC(=O)C(C)NP(=O)(OCC1OC(n2ccc(=O)[nH]c2=O)C(C)(F)C1O)Oc1ccccc1 (stereo not drawn) (library stock concentration (final ~1000-fold dilution): 10 mM),IRF Lucia reporter activity,RAW-Dual [2]; [5],1.04
same,IRF Lucia reporter activity,RAW-Dual [2]; agonist: LPS (TLR4) 0.1 ug/mL,0.731
COc1cc2nc(N3CCCC3)nc(NCCCCCN3CCCC3)c2cc1OC,IRF Lucia reporter activity,RAW-Dual [1]; [6],0.8
COc1cc2c(NC3CCN(C(C)C)CC3)nc(N3CCC(F)(F)CC3)nc2cc1OCCCN1CCCC1 (library stock concentration (final ~1000-fold dilution): 10 mM),IRF Lucia reporter activity,RAW-Dual [3]; [5],0.849
same,IRF Lucia reporter activity,RAW-Dual [3]; agonist: LPS (TLR4) 0.1 ug/mL,4.2
COc1cc2c(NC3CCN(C(C)C)CC3)nc(N3CCC(F)(F)CC3)nc2cc1OCCCN1CCCC1,IRF Lucia reporter activity,RAW-Dual [1]; [6],0.652
COc1cc2nc(N3CCCC3)nc(NCCCCCN3CCCC3)c2cc1OC (library stock concentration (final ~1000-fold dilution): 10 mM),IRF Lucia reporter activity,RAW-Dual [3]; [5],0.313
same,IRF Lucia reporter activity,RAW-Dual [3]; agonist: LPS (TLR4) 0.1 ug/mL,2.54
COc1cc2c(NC3CCN(C(C)C)CC3)nc(C3CCCCC3)nc2cc1OCCCN1CCCC1 (library stock concentration (final ~1000-fold dilution): 10 mM),IRF Lucia reporter activity,RAW-Dual [3]; [5],0.154
same,IRF Lucia reporter activity,RAW-Dual [3]; agonist: LPS (TLR4) 0.1 ug/mL,0.0189
